HEK293 tox = kills HEK 293 cells | HEK 293 viability, ATP luminescence (CellTiter-Glo), 48-72 h | Potency, µM (doses to about 115 µM), actives largely listed as inhibitors | 94,000 tested, 6.6% active; also: nearly all actives have a fitted effect of over 60% in size
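HEK 293 cells at 250 cells/well were exposed to compounds by pintool transfer for 48 or 72 hr at 37 degree Celsius, 5% CO2. Viability was read as ATP-coupled luminescence with CellTiter-Glo after 10 min at room temperature.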
NIH3T3 tox = NIH 3T3 cell cytotoxicity; NIH 3T3 viability, CellTiter-Glo ATP luminescence, 48-72 h; AID 1345082; Potency, µM (series often up to 96.7 µM), usual class: inhibitors; 94,000 tested, 4.3% active; also: nearly all actives have a fitted effect of over 55% in size
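NIH 3T3 cells at 400 cells/well received 23 nL of compound by pintool and were incubated 48 or 72 h at 37 °C. Viability was read as ATP-coupled CellTiter-Glo luminescence.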
hNpr1 antagonist = blocks ANP-stimulated signaling of human Npr1 receptor | P16066 | HEK293 hNpr1 GloSensor cGMP, ANP-stimulated luminescence | Potency, µM (titrated, usually from 46.3 µM), hits mostly inhibitors | 76,000 tested, 1.6% active | AID 1347048; calls by dose curve; also: nearly all actives have a fitted effect of over 60% in size
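HEK293 cells stably expressing human Npr1 and cGMP GloSensor pGS-40F, loaded 2 h with 2% GloSensor reagent, given compound 30 min at room temperature. Luminescence read before and 20 min after 0.1 nM hNppA.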
GPT2 inh = inhibitors of human GPT2 alanine aminotransferase | Q8TD30 | Recombinant GPT2, coupled pyruvate oxidase/HRP Amplex Red fluorescence | Potency, µM (titrated, usually from 57.7 µM), usual class: inhibitors | 100,000 tested, 0.25% active | AID 1671188; also: nearly all actives have a fitted effect of over 60% in size
Target sequence (Q8TD30 whole entry, looked up): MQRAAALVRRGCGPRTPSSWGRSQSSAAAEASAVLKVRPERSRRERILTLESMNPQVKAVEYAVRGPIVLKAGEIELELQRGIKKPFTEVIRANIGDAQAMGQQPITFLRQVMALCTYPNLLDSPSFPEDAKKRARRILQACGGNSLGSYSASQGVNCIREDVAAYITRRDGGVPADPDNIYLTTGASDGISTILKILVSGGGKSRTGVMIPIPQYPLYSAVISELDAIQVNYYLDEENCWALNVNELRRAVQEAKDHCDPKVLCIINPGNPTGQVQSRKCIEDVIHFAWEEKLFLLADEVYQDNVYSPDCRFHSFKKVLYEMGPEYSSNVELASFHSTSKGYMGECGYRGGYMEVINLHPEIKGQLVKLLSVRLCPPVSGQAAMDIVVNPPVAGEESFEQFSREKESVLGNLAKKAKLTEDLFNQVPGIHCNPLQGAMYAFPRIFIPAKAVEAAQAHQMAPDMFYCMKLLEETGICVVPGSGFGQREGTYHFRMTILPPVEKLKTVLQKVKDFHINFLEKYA
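Recombinant GPT2 (10ng/uL) with 250uM a-KG and 2mM L-alanine, 30 min at room temperature, in HEPES pH 7.5 buffer. Pyruvate detected by pyruvate oxidase/HRP/Amplex Red fluorescence after 30 min in the dark; AOA (50uM) as positive control.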
Luciferase inh = blocks purified firefly luciferase enzyme activity | 76,000 tested, 2.5% active | Potency, µM (titrated, usually from 115 µM), hits mostly inhibitors | purified P. pyralis luciferase, luminescence, biochemical | P08659; also: nearly all actives have a fitted effect of over 65% in size
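Cell-free enzyme assay, 10nM P. pyralis luciferase, luciferin and ATP each at 10uM. Inhibition profiled over a 6-point titration, read as luminescence.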
Large screens that a line does not name were inactive. This is a sample that favours compounds with a hit; in the whole collection about 10% have one here. Unless noted, calls follow the shape of the dose curve; as a rule, active = well fitted curve in the direction sought with a large enough effect; inconclusive = small, poorly fitted or top-dose-only effect, or another doubt; inactive = no such curve, though single readings can be large; an effect the other way counts as inactive or inconclusive.

O=C(Nc1cccc(F)c1)c1cc2n(n1)CC(c1ccc(Br)cc1)OC2 (centres undefined)	HEK293 tox inconclusive, NIH3T3 tox inconclusive, Luciferase inh inconclusive
COc1cccc(N2CCN(C(=O)c3noc(-c4ccc(C)cc4)n3)CC2)c1	HEK293 tox inconclusive, Luciferase inh 20µM
O=C(Cc1cccc(Cl)c1)N1CCC(c2nn(-c3ccccc3)c(=O)[nH]2)CC1	HEK293 tox inconclusive, NIH3T3 tox inconclusive, hNpr1 antagonist inconclusive
O=C(C1CN(C2CCCC2)C(=O)N1)N1CCN(Cc2ccccc2)CC1 (centres undefined)	none (no result: hNpr1 antagonist, Luciferase inh)
COc1ccccc1CCN1CCCC(CN(C)C(=O)C(=O)c2cccn2C)C1 (centres undefined)	NIH3T3 tox inconclusive
COCCN1C(=O)[C@@H]2C[C@@H](CN2Cc2cnc3ccccc3c2)Oc2ccccc21	HEK293 tox inconclusive, NIH3T3 tox 100µM
CN(C)C(=O)C(C)(C)Oc1nn(Cc2cccc(Cl)c2)c2ccccc12	HEK293 tox 79.4µM, NIH3T3 tox inconclusive
CNCC(=O)N1CCC2(CC1)CN(Cc1ccccc1)CC2CO (centres undefined)	none
c1ccc2sc([C@H]3CCN(C4CCC4)C3)nc2c1	HEK293 tox inconclusive, hNpr1 antagonist 22µM, Luciferase inh 1.6µM
COc1ccc(C(=O)N2CCCC(N3C(=O)c4c(c(C)nn4-c4ccccc4)C3C)C2)cc1 (centres undefined)	HEK293 tox inconclusive, NIH3T3 tox 14µM (no result: hNpr1 antagonist, GPT2 inh, Luciferase inh)
COc1cccc(NC(=O)[C@@H]2C[C@H](c3ccc(F)cc3)N([S+](=O)([O-])C3CC3)C2)c1	HEK293 tox inconclusive, NIH3T3 tox inconclusive
S=C(NC1CCCCC1)N[C@H]1CO[C@H]2[C@@H]1OC[C@@H]2n1cc(-c2ccccn2)nn1	HEK293 tox 89µM, NIH3T3 tox inconclusive, hNpr1 antagonist inconclusive
Cc1nn(-c2ccccc2)c2c1C(C(C)C)N(C1CCN(C(=O)N3CCOCC3)C1)C2=O (centres undefined)	HEK293 tox 79.4µM, NIH3T3 tox inconclusive (no result: hNpr1 antagonist, GPT2 inh, Luciferase inh)
CO[C@@](C(=O)N1CCOC[C@H]1c1ncc(-c2ccccc2)[nH]1)(c1ccccc1)C(F)(F)F	HEK293 tox inconclusive, NIH3T3 tox 44.7µM
O=C(NCCc1ccc(F)cc1)C1CCCN1Cc1ccc(-c2cncnc2)cc1 (centres undefined)	HEK293 tox inconclusive, NIH3T3 tox inconclusive (no result: hNpr1 antagonist, Luciferase inh)
CC(C)N1CC[C@H](c2nnc(-c3ccccc3F)o2)C1	Luciferase inh 40µM
CN(C)C(=O)c1nc2cccnc2n(CCc2ccccc2)c1=O	none (no result: hNpr1 antagonist, Luciferase inh)
CC(C)(C)c1cc(C(=O)N2CCCC2)nn2cccc12	HEK293 tox inconclusive, NIH3T3 tox 28µM (no result: hNpr1 antagonist, Luciferase inh)
NCC(=O)N1CCCC2(Cc3ccccc3CN2C(=O)Cc2cccc(Cl)c2)C1 (centres undefined)	HEK293 tox inconclusive, NIH3T3 tox inconclusive (no result: hNpr1 antagonist, Luciferase inh)
O=c1c2nc(-c3ccoc3)ccc2ncn1-c1ccc(F)cc1F	HEK293 tox inconclusive, NIH3T3 tox inconclusive
O=C(c1ccco1)N1CC(Oc2ccccc2-c2nc(C3CC3)no2)C1	HEK293 tox inconclusive, NIH3T3 tox inconclusive (no result: hNpr1 antagonist, Luciferase inh)
O=C(c1cn(C/C=C/c2ccccc2)nn1)N1CCCN(C2CCCCC2)CC1	HEK293 tox inconclusive
O=C(OCc1ccccc1)N1CCOCC12CCN(Cc1c[nH]c3ccccc13)CC2	HEK293 tox 56µM, NIH3T3 tox 35µM
CC(NC(=O)c1cc(-c2ccncc2)cn1C)c1ccc(F)cc1 (centres undefined)	HEK293 tox 79.4µM
Cc1cccc(C(=O)NCc2nnc3c(-c4nc(C(C)C)no4)cccn23)c1	none
O=C(c1ccc2ncccc2c1)N1CCCN(c2cc(-c3ccc(Cl)cc3)[nH]n2)CC1	HEK293 tox 35µM, NIH3T3 tox inconclusive, hNpr1 antagonist inconclusive
COc1cccc(-c2cc(C(=O)NCCc3ccc(F)cc3)c3cnn(C)c3n2)c1	HEK293 tox inconclusive (no result: hNpr1 antagonist, GPT2 inh, Luciferase inh)
Cc1noc2c(NCc3ccncc3)cc(-c3cccc(C(F)(F)F)c3)nc12	HEK293 tox 70.8µM, NIH3T3 tox 50.1µM
Cn1cc(-c2cnc3[nH]cc(CC(=O)Nc4cccnc4)c3c2)cn1	NIH3T3 tox inconclusive
COc1ccccc1-c1cc(C(=O)NCc2cccc(Cl)c2)nn2cccc12	HEK293 tox 45µM, NIH3T3 tox inconclusive (no result: hNpr1 antagonist, Luciferase inh)
O=C(CCC[C@H]1NC[C@@H]2C[C@H]1CN(Cc1ccccc1)C2)Nc1ccc2c(c1)OCCO2	Luciferase inh 45µM
CN(Cc1cccc(C(F)(F)F)c1)C(=O)Nc1ccc(Cl)cc1	HEK293 tox 40µM, NIH3T3 tox 20µM
CC1=C[C@@H](CO)[C@H](C(C)C)C[C@H]1CC(=O)N1CCN(c2ccccn2)CC1	HEK293 tox 100µM, NIH3T3 tox inconclusive, Luciferase inh inconclusive
COC(=O)c1ccc(COCC2=CC(C)(C)Oc3ccc(OC)cc32)cc1	HEK293 tox 35µM, NIH3T3 tox inconclusive (no result: hNpr1 antagonist, GPT2 inh, Luciferase inh)
CCn1ccc(C(=O)N2CCCC(Cn3c(C)cnc3C3CC3)C2)n1 (centres undefined)	none (no result: hNpr1 antagonist, Luciferase inh)
COC1CCN(c2cc(-c3ccccn3)nc3c(C)noc23)CC1	HEK293 tox 63µM, NIH3T3 tox inconclusive
O=c1c2nc(-c3ccsc3)ccc2ncn1-c1ccc(F)cc1F	HEK293 tox 100µM, NIH3T3 tox 45µM
CC(C)NC(=O)NCCNC(=O)c1ccc(-c2cccc(C(F)(F)F)c2)cc1	NIH3T3 tox inconclusive (no result: hNpr1 antagonist, GPT2 inh, Luciferase inh)
Cc1ccc(-c2cn3cc(C(=O)NCc4cccc(Cl)c4)nc3s2)cc1	HEK293 tox inconclusive, NIH3T3 tox inconclusive (no result: hNpr1 antagonist, Luciferase inh)
O=C(O)c1ccc(CN2CC(COc3ccccc3)C3(C2)CN(c2ccccc2)C3)cc1 (centres undefined)	HEK293 tox inconclusive
COc1ccc(CCNC(=O)c2ccc3nnc(C4CCOCC4)n3c2)cc1	none (no result: hNpr1 antagonist, GPT2 inh, Luciferase inh)
CN1C[C@@H](NC(=O)Nc2ccc(F)cc2F)C[C@H]1c1nc(-c2ccccc2)no1	HEK293 tox 63.1µM, hNpr1 antagonist inconclusive
Cc1ccsc1C(=O)N1CCCn2cc(-c3ccccc3)nc21	HEK293 tox inconclusive
COC(=O)[C@@H]1Cc2c([nH]c3ccccc23)[C@H]2C[C@@H](NC[C@H]3CCCO3)C[C@@H](c3ccccc3F)N21	HEK293 tox 79µM, NIH3T3 tox 79µM
